Measurements: PubChem BioAssay AID493170 (National Center for Advancing Translational Sciences (NCATS), 2011)
Records with an inconclusive call do not appear. Where a call stands in place of a potency, no number is given. Activity calls are given as the source filed them. Calls come from the whole dose curve; as a rule, active = well fitted inhibition curve with a large enough effect; inconclusive = small, poorly fitted or top-dose-only effect, or effect the other way; inactive = flat fitted curve, though single readings scatter.

target: Ubiquitin carboxyl-terminal hydrolase 2 (Homo sapiens) (UniProt O75604); test: Ub-rhodamine 110 based assay for inhibitors Ubiquitin-specific Protease USP2a; details: USP2a Ub-rhodamine110 cleavage, fluorescence; series mostly up to 38.3 µM; note: nearly all actives have a fitted effect of over 50% in size
Sequence (O75604 whole entry, looked up): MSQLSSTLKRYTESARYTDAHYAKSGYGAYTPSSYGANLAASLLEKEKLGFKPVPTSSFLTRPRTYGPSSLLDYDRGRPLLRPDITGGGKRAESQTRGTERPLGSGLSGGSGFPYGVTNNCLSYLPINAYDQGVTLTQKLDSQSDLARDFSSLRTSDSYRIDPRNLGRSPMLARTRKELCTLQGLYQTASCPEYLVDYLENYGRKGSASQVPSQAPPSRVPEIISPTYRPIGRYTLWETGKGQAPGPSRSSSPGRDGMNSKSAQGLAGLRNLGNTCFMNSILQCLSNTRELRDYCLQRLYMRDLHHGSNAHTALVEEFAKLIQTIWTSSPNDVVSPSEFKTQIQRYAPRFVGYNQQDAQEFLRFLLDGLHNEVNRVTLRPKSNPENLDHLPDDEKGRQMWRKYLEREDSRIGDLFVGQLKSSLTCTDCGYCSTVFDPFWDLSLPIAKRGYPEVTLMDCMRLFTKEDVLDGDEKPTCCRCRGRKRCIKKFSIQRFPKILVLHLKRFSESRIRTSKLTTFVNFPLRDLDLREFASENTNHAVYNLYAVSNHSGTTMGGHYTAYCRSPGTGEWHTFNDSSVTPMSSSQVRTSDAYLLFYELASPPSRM
Method in brief: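 Kinetic fluorescence (485/531 nm) read each minute over 7 min after adding Ub-Rhod110 (150 nM final) to USP2a (5 nM final). The enzyme had 30 min RT exposure to compounds beforehand in Tris pH 8.0 buffer with CaCl2, CHAPS and beta-ME.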
Potency is the fitted concentration of half-maximal effect.

Row | SMILES | Potency
1 | CCOC(=O)Nc1ccc(S(=O)(=O)Nc2cc(C)nc(C)n2)cc1 | inactive
2 | O=C1c2ccccc2CCC12N=NCC2c1ccc(Br)cc1 (centres undefined) | inactive
3 | CN1CCN(S(=O)(=O)c2ccc(N3CCN(S(=O)(=O)/C=C/c4ccccc4)CC3)nc2)CC1 | inactive
4 | C=CC#CC[N+]1(CC#Cc2ccccc2)CCOCC1 | inactive
5 | O=C(NCCN1C(=O)CSC1=O)C1CC(=O)N(c2ccccc2)C1 (centres undefined) | inactive
6 | O=C1Nc2ccccc2SC(c2ccccc2)C1O (centres undefined) | 3.98 µM (active)
7 | Cc1n[nH]c(C)c1S(=O)(=O)N1CCCC(C(=O)NC2CCCc3ccccc32)C1 (centres undefined) | inactive
8 | CC(C)(C)c1cc(Br)ccc1OCC(=O)Nc1ncn[nH]1 | inactive
9 | COc1ccc(C(=O)OCC(=O)c2c[nH]c3ccccc23)c(OC)c1 | inactive
10 | CCOC(=O)C1CCCN(CC(=O)Nc2c(C(=O)OC)[nH]c3ccc(C)cc23)C1 (centres undefined) | inactive
11 | CC(C)N(C(=O)c1sc2cc([N+](=O)[O-])ccc2c1Cl)C(C)C | inactive
12 | Cc1ccc(C(=O)N/C(=C/c2cccs2)C(=O)NCc2ccco2)cc1 | inactive
13 | CNc1sc(C(=O)c2ccc(F)cc2)c(N)c1-c1nc2ccccc2s1 | inactive
14 | O=C1Nc2ccc(S(=O)(=O)N3CCCCCC3)c3cccc1c23 | inactive
15 | C=CC[C@H](CC(=O)N(CCO)Cc1ccccc1)C(=O)N[C@H](C)COC(=O)[C@@H](CC=C)CC(=O)OC(C)(C)C | inactive
16 | O=C(Nc1nc(-c2ccco2)c(-c2ccco2)s1)c1ccc(F)cc1F | 10 µM (active)
17 | N#CNC(=Nc1cccc(F)c1)SCc1cccc(F)c1 | inactive
18 | COc1cc(C)ccc1OCCOc1cc(C)ccc1Cl | inactive
19 | O=C(O)C1CCN1C1CCCCC1 (centres undefined) | inactive
20 | CC1(C)CC(=O)C2=C(C1)Oc1ncn(CCCO)c(=N)c1C2c1ccccc1 (centres undefined) | inactive

Row | SMILES | Potency
21 | CC(=O)NS(=O)(=O)c1ccc(NC(=O)c2cc(-c3ccc(C)c(C)c3)nc3ccccc23)cc1 | 11.2 µM (active)
22 | O=C(NC12CC3CC(CC(C3)C1)C2)C1=COCCO1 | inactive
23 | C[C@H](CO)N1C[C@H](C)[C@@H](CN(C)S(=O)(=O)c2cccs2)Oc2c(NC(=O)Nc3ccc4c(c3)OCO4)cccc2C1=O | inactive
24 | CCOc1ccc2[nH]c(=O)c(CN(CCc3ccccc3)C(=O)c3cnccn3)cc2c1 | inactive
25 | CCCCCCCCCCOC(=O)Cn1c(COc2ccccc2C)[n+](C)c2ccccc21 | inactive
26 | C[C@@H]1CN([C@H](C)CO)C(=O)Cc2cc(NS(=O)(=O)c3ccc(Cl)cc3)ccc2O[C@H]1CN(C)Cc1ccc(C(F)(F)F)cc1 | 10 µM (active)
27 | O=C(Nc1ccc2nc(-c3ccco3)c(-c3ccco3)nc2c1)N1CCN(c2ccccn2)CC1 | 3.55 µM (active)
28 | Nc1cc(=O)[nH]c(SCc2cccc(Cl)c2)n1 | inactive
29 | Cc1nc(N(C)C)c2sc(=S)n(C)c2n1 | inactive
30 | O=[N+]([O-])c1cc(-c2nnc(Nc3ccccc3)c3ccccc23)ccc1N1CCOCC1 | inactive
31 | COc1ccc(/C=C2\SC(=S)N(NS(=O)(=O)c3ccc(C)cc3)C2=O)c(OC)c1 | 10 µM (active)
32 | CC[C@]12c3[nH]c4cc(-c5ccco5)ccc4c3CCN1C(=O)[C@@H](CC(=O)NC/C=C(\C)CCC=C(C)C)C[C@@H]2C(=O)N1CCN(C(=O)C2CC2)CC1 | inactive
33 | O=C(CSc1nc(O)cc(=O)n1-c1ccccc1)NC1CCCCC1 | inactive
34 | CC1CCCCN1CCNC(=O)CC1Oc2ccccc2NC1=O (centres undefined) | inactive
35 | CCCC(c1nnnn1Cc1ccc(OC)cc1)N1CCC(C(N)=O)CC1 (centres undefined) | inactive
36 | COc1ccc(Cc2nnc(NC(=O)Cc3cccs3)s2)cc1 | 1.41 µM (active)
37 | CCSc1nc(N2CCCCC2)c2c(c1C#N)CCCC2 | inactive
38 | Cn1c(C(=O)N2CCN(Cc3ccc4c(c3)OCO4)CC2)cc2sccc21 | inactive
39 | Cc1n[nH]c(C)c1S(=O)(=O)N1CCCC(C(=O)Nc2nccs2)C1 (centres undefined) | inactive
